Measurements published in the supplement of paper PMC12340641.
Structures can show the parent of a compound that is named as a salt.

Experiments:
[1] = target: IKZF1 (dCK*-IKZF1 fusion in HEK293FT) (UniProt Q13422); experiment: inhibition of IKZF1 HTRF signal (DMSO = 0%, pomalidomide 10 uM = 100%); higher = lower IKZF1 protein level; conditions: compound concentration: 5 uM, overnight (~20 h)
Outline: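 HEK293FT cells stably expressing a dCK*-IKZF1 fusion (2000/well, 384-well) were treated overnight at 37 °C with 5 μM compound in single wells. They were then lysed 30 min at room temperature, and lysate was incubated overnight with a commercial HTRF total-IKZF1 antibody kit. The time-resolved FRET ratio (665/620 nm) was background-subtracted. Percent inhibition of IKZF1 signal was normalised per plate to vehicle (0%) and a reference degrader (100%).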

HEK293FT dCK*-only = experiment: relative growth in counter assay (no AraC = 100%, AraC + DMSO = 0%); higher = more growth rescue independent of IKZF1; conditions: compound concentration: 5 uM; AraC concentration: 0.3 uM; overnight pretreatment + 4 days AraC
Outline: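 In 384-well plates, 300 HEK293FT cells per well expressing an engineered kinase construct alone got 5 μM compound 2 h after seeding. After overnight at 37 °C, 0.3 μM nucleoside suicide substrate plus medium was applied for 4 days. Counting of Hoechst 33342-stained nuclei by imaging on day 5 was normalised per plate, with 100% for no-substrate wells and 0% for substrate plus vehicle.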

HEK293FT dCK*-IKZF1 = experiment: relative growth recovery (pomalidomide 10 uM = 100%, DMSO = 0%); higher = more growth rescue (IKZF1 fusion degradation); conditions: compound concentration: 5 uM; AraC concentration: 0.3 uM; overnight pretreatment + 4 days AraC
Outline: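 HEK293FT cells stably expressing an engineered deoxycytidine kinase–IKZF1 fusion were seeded at 300 per well in 384-well plates and given 5 μM compound 2 h later. After overnight incubation at 37 °C, a nucleoside suicide substrate at 0.3 μM was added with medium for 4 days, and on day 5 Hoechst 33342-stained nuclei were counted by whole-well imaging. Growth recovery was normalised per plate between a reference degrader and vehicle, set to 100% and 0% respectively, and the values are means of duplicates run on different days.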

Sequence of IKZF1 (dCK*-IKZF1 fusion in HEK293FT) (Q13422 whole entry, looked up, the tested form may be a part): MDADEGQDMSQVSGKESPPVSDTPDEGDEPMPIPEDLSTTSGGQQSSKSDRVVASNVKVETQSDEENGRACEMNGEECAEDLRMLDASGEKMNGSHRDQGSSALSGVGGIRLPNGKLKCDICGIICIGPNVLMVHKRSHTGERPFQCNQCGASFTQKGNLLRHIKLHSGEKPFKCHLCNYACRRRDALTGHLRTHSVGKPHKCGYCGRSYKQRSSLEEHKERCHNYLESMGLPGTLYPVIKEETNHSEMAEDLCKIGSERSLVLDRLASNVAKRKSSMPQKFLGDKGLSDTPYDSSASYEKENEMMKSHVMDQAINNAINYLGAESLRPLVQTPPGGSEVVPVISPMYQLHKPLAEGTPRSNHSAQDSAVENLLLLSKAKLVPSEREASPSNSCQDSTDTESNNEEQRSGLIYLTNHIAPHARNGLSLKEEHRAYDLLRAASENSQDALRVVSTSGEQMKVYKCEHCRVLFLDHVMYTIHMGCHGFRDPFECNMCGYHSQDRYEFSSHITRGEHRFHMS

Compound | inhibition of IKZF1 HTRF signal [1] [%] | relative growth in counter assay (HEK293FT dCK*-only) [%] | relative growth recovery (HEK293FT dCK*-IKZF1) [%]
O=C1Nc2ccc(Cl)cc2[C@@](C#CC2CC2)(C(F)(F)F)O1 [Efavirenz] | 0.88 | -1.3 | 0.45
Cc1ncsc1-c1ccc(CNC(=O)[C@@H]2C[C@@H](O)CN2C(=O)[C@@H](NC(=O)COCCCCOc2ccc(-c3ccc(N4C(=S)N(c5ccc(C#N)c(C(F)(F)F)c5)C(=O)C4(C)C)cc3)cc2)C(C)(C)C)cc1 | 21.2 | 72.3 | 55.3
O=c1[nH]nc(Sc2ncc([N+](=O)[O-])s2)n1-c1ccc2c(c1)OCCO2 | -27.9 | -34.9 | -12.8
CC[C@@]1(O)C(=O)OCc2c1cc1n(c2=O)Cc2c-1nc1cc(F)c(C)c3c1c2[C@@H](N)CC3.CS(=O)(=O)O [Exatecan Mesylate] | -4.98 | -35.8 | -15.4
CSc1ccc2c(c1)C(N1CCN(C)CC1)Cc1ccccc1S2 (stereo not given) | -34.7 | -1.22 | -1.56
O=C1c2ccccc2-c2n[nH]c3cccc1c23 [pyrazolanthrone] | -38.5 | -9.29 | -5.03
COc1ccc(-c2nc3cc(C4=NNC(=O)CC4C)ccc3[nH]2)cc1 (stereo not given) [Pimobendan (Vetmedin)] | -8.62 | -0.97 | -0.495
OC(c1cc(C(F)(F)F)nc2c(C(F)(F)F)cccc12)C1CCCCN1 (stereo not given) [Mefloquine HCl] | -25.2 | -1.31 | -6.05
COCCN(C(=O)c1cc(OC)c(OC)c(OC)c1)c1nc(-c2ccccc2)cs1 [eact] | -41.3 | -0.03 | -1.76
CN(C)CCOC1=Cc2ccccc2Sc2ccc(Cl)cc21 [zotepine] | -37.7 | 2.78 | -1.67
